The list is not random: actives were taken first. Their share in the collection is about 3.5%.
FBW7 activator = activators of human E3 ligase FBW7 | AlphaScreen FBW7–phospho-cyclin E peptide binding, activator screen | normalized activity (activation), % at 26.1 µM | 650,000 tested, 0.13% active | AID 1259310; in the data active means normalized activity above about 1.9%;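 further: purified mutant Fbw7 with reduced substrate affinity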
GPR151 ag = activators of human GPR151; PathHunter beta-arrestin GPR151 cells, luminescence; Q8TDV0; 650,000 tested, 1% active; activation, % at 11.2 µM; in the data active means activation above about 4.9%;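 further: 0% = median of compound wells and 100% = cells with positive control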
Target sequence (Q8TDV0 whole entry, looked up): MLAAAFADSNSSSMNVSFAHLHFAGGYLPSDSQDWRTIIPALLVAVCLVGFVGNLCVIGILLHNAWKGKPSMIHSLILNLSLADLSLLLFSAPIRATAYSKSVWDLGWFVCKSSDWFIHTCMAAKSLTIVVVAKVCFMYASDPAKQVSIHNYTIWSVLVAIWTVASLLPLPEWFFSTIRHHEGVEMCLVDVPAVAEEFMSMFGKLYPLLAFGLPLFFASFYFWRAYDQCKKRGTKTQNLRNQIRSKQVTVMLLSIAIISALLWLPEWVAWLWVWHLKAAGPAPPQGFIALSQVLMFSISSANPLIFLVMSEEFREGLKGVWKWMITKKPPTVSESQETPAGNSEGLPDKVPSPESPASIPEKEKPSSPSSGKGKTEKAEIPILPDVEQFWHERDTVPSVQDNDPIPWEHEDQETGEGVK
TEAD-YAP inh = TEAD-YAP interaction inhibition | 640,000 tested, 1.4% active | HEK-TIYL cells, TEAD-Gal4/YAP UAS-luciferase luminescence | inhibition, % at 9.12 µM; in the data active means inhibition above about 32%;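 further: 0% = median of test compound wells and 100% = reference inhibitor wells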
MITF primary = human MITF inhibition, primary screen; AlphaScreen MITF homodimerization, bead proximity signal; 650,000 tested, 0.91% active; inhibition, % at 2.6 µM; O75030; AID 1259374; in the data active means inhibition above about 50%;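 further: 0% = vehicle wells with protein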
MITF inh conf = confirmation of human MITF inhibitors; shares compounds with MITF primary; AlphaScreen MITF homodimerization, biotin/His-MITF beads; inhibition, % at 2.6 µM; 4,700 tested, 16% active; AID 1259372;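 active means inhibition above a cutoff derived from the DMSO control wells, cut at about 28% in these data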;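 further: 0% = MITF dimer wells with DMSO only; inhibitors lower the bead chemiluminescence by keeping MITF from dimerizing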
AS interf DR = counter-screen: compounds optically interfering with AlphaScreen; AlphaScreen optical interference counterscreen, cell-free; AID 1259373; 480 tested, 6% active; IC50, µM; shares compounds with MITF primary; call rule not given here
AlphaScreen intf2 = counter-screen: compounds optically interfering with AlphaScreen | shares compounds with MITF primary | LysRS AlphaScreen counterscreen, signal interference, triplicate | inhibition, % at 2.6 µM | 4,700 tested, 7.6% active | AID 1259376;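 active means inhibition above a cutoff derived from the DMSO control wells, cut at about 30% in these data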
* marks the source's active call; other numbers are inactive results; . = not tested or not shown.

SMILES | FBW7 activator | GPR151 ag | TEAD-YAP inh | MITF primary | MITF inh conf | AlphaScreen intf2 | others
COc1cc(C2C3=C(CCCC3=O)N(c3ccccc3C(F)(F)F)C(=N)/C2=C(/O)c2ccccc2)cc(OC)c1OC (stereo not given) | 0 | -1 | -3 | -11 | . | .
CCN1CCN(CC(=O)N/N=C/c2ccc(C(C)C)cc2)CC1 | 0 | 1 | -4 | 52* | 2 | 7
CCN1CCN(CCOc2cc(C)ccc2Cl)CC1 | -1 | 1 | 1 | 72* | 8 | 17
O=C(O)C1Cc2c([nH]c3ccccc23)C(c2c(O)ccc3ccccc23)N1 (stereo not given) | 0 | 0 | -8 | -5 | . | .
Cc1ccc2cccc(OS(=O)(=O)c3ccccc3C)c2n1 | 1 | 2 | 6 | -4 | . | .
c1ccc(CN2CCC(NCc3ccncc3)CC2)cc1 | 0 | -1 | -1 | 63* | 8 | 13
CCN1C(=O)C(CC(=O)Nc2cccc(C)c2)SC1=Nc1ccc(OC)cc1OC (stereo not given) | 0 | 1 | 30 | 55* | 2 | 1
COc1ccc(S(=O)(=O)N/N=C(/C)c2ccc(Cl)cc2)cc1 | 0 | 0 | -6 | -7 | . | .
O=C(CN1CCOCC1)Nc1ccccc1N1CCCCCC1 | 0 | 0 | -2 | 69* | 15 | 11
C=CCN(c1ccccc1)S(=O)(=O)c1ccc2c(c1)oc(=O)n2CC(=O)OCC | 0 | -2 | 8 | 6 | . | .
OC(COc1ccccc1F)CN1CCN(c2ccccc2)CC1 (stereo not given) | 0 | 4 | 7 | 2 | . | .
NC(=O)/C(=C/c1cccc([N+](=O)[O-])c1)NC(=O)c1cccc(Br)c1 | 0 | -1 | 14 | 3 | . | .
COc1cccc(C(=O)N2CCN(Cc3ccc(OC)cc3OC)CC2)c1 | 1 | 0 | 6 | 53* | -2 | -3
O=C(OC1CCOC1=O)c1ccc(S(=O)(=O)NCc2ccco2)cc1 (stereo not given) | 0 | 1 | 6 | 53* | 52* | -8 | AS interf DR=>7.1
COc1ccc(S(=O)(=O)N2CCC(N3CCC(C)CC3)CC2)cc1 | 0 | -1 | 2 | 55* | 34* | 0 | AS interf DR=>6.5
O=C(/C=C/c1ccco1)ON1C(=O)c2ccccc2C1=O | 0 | 0 | -3 | 56* | 35* | 1 | AS interf DR=>6.5
Cc1ccc(S(=O)(=O)NC(Cc2ccccc2)C(=O)Nc2nc(C)cs2)cc1 (stereo not given) | 0 | 1 | 2 | -1 | . | .
CCOC(=O)c1c(NC(=O)CSc2nnc(N)s2)sc2c1CCC2 | 0 | 0 | 3 | 8 | . | .
Fc1ccccc1CN1CCN(CCCc2ccccc2)CC1 | 0 | -2 | 4 | 73* | 8 | 3
Cc1ccc(S(=O)(=O)N(CC(=O)N2CCCCCC2)Cc2ccccc2F)cc1 | 0 | 5 | 7 | -4 | . | .
COc1ccc(CC(=O)Nc2ccccc2NC(C)=O)cc1 | 1 | -1 | 5 | 5 | . | .
O=c1oc2ccc(Br)cc2cc1-c1csc(-c2ccc(Cl)cc2)n1 | 0 | 2 | 1 | 7 | . | .
Cc1cccc(NC(=O)c2ccc(N3C(=O)C4C5C=CC(C6CC56)C4C3=O)cc2)c1 (stereo not given) | 0 | -1 | -9 | -12 | . | .
O=C(Cn1nnc(-c2ccccc2)n1)c1ccc(Cl)cc1 | 0 | 1 | -8 | 3 | . | .
CC(OC(=O)c1ccco1)C(=O)NCc1ccccc1 (stereo not given) | 0 | 0 | 1 | 22 | . | .
SMILES | FBW7 activator | GPR151 ag | TEAD-YAP inh | MITF primary | MITF inh conf | AlphaScreen intf2 | others
CNCC(O)Cn1ccc2ccccc21 (stereo not given) | 0 | 1 | 12 | 4 | . | .
c1ccc(CN2CCN(C3CCCCCC3)CC2)nc1 | 0 | -1 | 4 | 67* | -9 | 15
CC(C)(C)NC(=O)COC(=O)C1=Cc2ccccc2OC1 | 0 | 1 | 4 | 12 | . | .
COc1ccccc1N1C(C)=CC(C)(C)N=C1SC/C=C/c1ccccc1 | 0 | 2 | -3 | 7 | . | .
COc1cccc(/C=C2\N=C(c3cccc(F)c3)OC2=O)c1 | 0 | 0 | -6 | 6 | . | .
O=C(COC(=O)c1ccc(O)cc1)NC1CCCCC1 | 0 | 0 | 11 | 59* | -3 | 5

Screening results as filed in PubChem BioAssay.
